Assay outcomes (PubChem BioAssay)
Hits are enriched below; roughly 3% of the tested compounds scored in any of these assays.
Vc quorum ag – quorum light induction in luxS cqsA deficient V. cholerae. 0.16% of 350,000 active. AID 588436. activation, % at 18.7 µM. V. cholerae BH1578 lux reporter, luminescence, 6 h; in the data active means activation mostly above about 9.7%, no sharp cut-off
GDH-TPI counter-1 – GDH-TPI coupled enzyme inhibition counter-screen. 1.2% of 360,000 active. GDH-TPI coupled enzyme counterscreen, NADH absorbance. AID 588335. inhibition, % at 4.8 µM; in the data active means inhibition above about 30%
Mtb FBA inh – inhibits M. tuberculosis FBA enzyme | AID 588726 | inhibition, % at 1 µM | 2.3% of 360,000 active | purified M. tuberculosis FBA, fluorescence read-out
Target sequence (P9WQA3 whole entry, looked up): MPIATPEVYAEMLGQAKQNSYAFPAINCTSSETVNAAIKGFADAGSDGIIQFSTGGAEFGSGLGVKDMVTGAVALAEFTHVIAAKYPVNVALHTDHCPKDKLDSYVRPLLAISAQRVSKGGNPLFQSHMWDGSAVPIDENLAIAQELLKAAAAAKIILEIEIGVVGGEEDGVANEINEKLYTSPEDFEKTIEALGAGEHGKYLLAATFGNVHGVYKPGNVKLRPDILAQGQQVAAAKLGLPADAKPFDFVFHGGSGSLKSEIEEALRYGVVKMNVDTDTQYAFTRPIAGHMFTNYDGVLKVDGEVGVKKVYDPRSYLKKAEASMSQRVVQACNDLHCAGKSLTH
BioA inh – inhibitors of Mycobacterium tuberculosis BioA enzyme; purified M. tuberculosis BioA enzyme, plate reader; inhibition, % at 9.99 µM; 0.096% of 360,000 active; in the data active means inhibition above about 40%
Mtb FBA inh conf – confirmation of M. tuberculosis fructose-bisphosphate aldolase inhibitors; purified M. tuberculosis FBA, fluorescence read-out; inhibition, % at 1 µM; 78% of 5,600 active; shares compounds with Mtb FBA inh
GDH-TPI counter-2 – inhibits GDH-TPI coupling enzymes, flagging Mtb FBA hits; shares compounds with Mtb FBA inh; GDH-TPI coupled enzyme counterscreen, fluorescence; inhibition, % at 1 µM; 81% of 5,600 active; in the data active means inhibition above about 10%
Numbers stand for hits; n = inactive; x = no result given; + = active, no number. Unless noted, no stated cut-off is given here; in the data, active means inhibition above about 27%; inactive means the rest.

SMILES	Vc quorum ag	GDH-TPI counter-1	Mtb FBA inh	BioA inh	Mtb FBA inh conf	GDH-TPI counter-2
C[C@@H]1CN([C@H](C)CO)C(=O)c2cccc(NC(=O)c3ccc(-c4nccs4)cc3)c2O[C@H]1CN(C)C(=O)Nc1cccc2ccccc12	x	x	x	n	x	x
CCC(=O)Nc1ccc2c(c1)OC[C@@H](C)N(Cc1cncnc1)C[C@H](C)[C@H](OC)CN(C)C2=O	x	x	x	n	x	x
COc1ccc(-c2cc(C(F)F)n3ncc(C(=O)N4CCN(C)CC4)c3n2)cc1	n	n	29.5	n	38.8	33.7
C[C@@H]1CCCCO[C@H](CN(C)S(=O)(=O)c2ccccc2)[C@H](C)CN([C@@H](C)CO)C(=O)c2cc(NC(=O)NC3CCCCC3)ccc2O1	x	x	x	n	x	x
COc1ccc(OC)c2c1CCC2=O	n	n	30	n	71	51
O=C(O)C1Cn2c(nc3c(c2=O)C2(CCCC2)Cc2ccccc2-3)S1 (stereo unspecified)	n	n	35.0	n	n	n
CCOC(=O)Cc1cc(=O)n2[nH]c(C)c(-c3ccc(Cl)cc3)c2n1	n	n	62	n	156	110
CCCN(CCC)C(=O)c1cc2c(=O)[nH]c3ccc(C)cc3c2s1	n	n	n	n	x	x
CC(C)c1ccc(-n2nc3ccc(N)cc3n2)cc1	n	n	71	n	101	67
CO[C@H]1CN(C)C(=O)c2cc(NC(=O)C3CCCC3)ccc2OC[C@H](C)N(CC2CC2)C[C@H]1C	x	x	x	n	x	x
CCCn1c(=O)c(-c2nc3ccccc3[nH]2)c(O)c2ccccc21	n	n	n	x	x	x
CCOCCCNC(=O)c1cn2c3c(ccc(Cl)c3c1=O)OC(C)C2 (stereo unspecified)	n	n	n	n	x	x
CCCCCCSc1ccc(-c2nc3ccccn3c2NCCCC)cc1	n	n	44.9	n	+	+
COc1ccc(-c2cc3ccccc3oc2=O)cc1	n	n	60	n	+	+
CCC(=O)N(C)C[C@@H]1Oc2cc(C#CC(C)(C)O)ccc2S(=O)(=O)N([C@H](C)CO)C[C@H]1C	x	x	x	n	x	x
CCC1(C(=O)OC)CCc2c(cc(OC)c3ccccc23)C1=O (stereo unspecified)	n	n	28	x	111	71
COc1ccc2oc(C(=O)OCC(=O)NC3CCS(=O)(=O)C3)c(C)c2c1 (stereo unspecified)	n	n	53	n	167	104
CCCCn1cc(C(=O)c2cc(Br)ccc2O)cc(C#N)c1=O	n	n	n	n	x	x
COc1ccc(NC(=O)Nc2ccc3c(c2)C(=O)N([C@@H](C)CO)C[C@H](C)[C@H](CN(C)C(=O)Nc2c(C)noc2C)O3)cc1	x	x	x	n	x	x
CCOC(=O)c1c(NC(=O)C2C3CCC(O3)C2C(=O)O)sc2c1CCCC2 (stereo unspecified)	n	n	n	x	x	x
Cc1ccn2c(=O)c(C(=O)O)cnc2c1	n	34	92	n	92	83
CCN(C(=S)Nc1cccc2ccccc12)c1ccccc1	n	n	30	n	58	43
CCOC(=O)c1sc(NC(=O)CSc2nc3ccccc3o2)c(C(=O)OCC)c1C	n	n	n	n	x	x
CO[C@H](CN(C)C(=O)c1cnccn1)[C@H](C)CN([C@H](C)CO)S(=O)(=O)c1ccc(Cl)cc1	x	x	x	n	x	x
COC(=O)c1ccc2c(c1)c(C#Cc1ccccc1)c(-c1ccccc1)n2C	n	n	40	n	n	n
SMILES	Vc quorum ag	GDH-TPI counter-1	Mtb FBA inh	BioA inh	Mtb FBA inh conf	GDH-TPI counter-2
O=C(Nc1cccc2ccccc12)N1CC=CCC1	x	n	40	n	n	n
c1ccc(Nc2ccc3ccccc3c2)cc1	n	n	33	n	145	97
CCN(C(=O)COC(=O)c1oc2ccc(OC)cc2c1C)C1CCCCC1	n	n	30.2	x	103.3	77.7
CCCOc1ccc2c(CC)cc(=O)oc2c1C	n	n	35	x	92	80
CCCC#Cc1cnc2c(c1)C(=O)N([C@H](C)CO)C[C@H](C)[C@H](CN(C)Cc1ccc(C(=O)O)cc1)O2	x	x	x	n	x	x
COc1cc2ccc(=O)oc2c2ccoc12	n	n	35	n	+	155
O=C(C[C@@H]1CC[C@@H]2[C@H](COC[C@@H](O)CN2C(=O)Nc2ccc(Cl)c(Cl)c2)O1)NCc1ccncc1	x	x	x	n	x	x
CN1C(=O)c2ccc(C(=O)Nc3cccnc3)cc2C1=O	n	n	n	n	x	x
O=c1c(/C=N/N2CCOCC2)c(O)n(-c2ccccc2)c(=S)n1-c1ccccc1	n	n	n	x	x	x
CCCc1cc(=O)oc2c(C)c(OS(C)(=O)=O)ccc12	n	n	n	n	x	x
c1ccc(N2CC3CCc4ccccc4C3=N2)cc1 (stereo unspecified)	n	n	58	n	46	31
COc1ccc(-c2cc(C(F)F)n3ncc(C(=O)N4CCSCC4)c3n2)cc1	n	n	n	x	x	x
CCOC(=O)N1CCN(C(=O)Nc2ccc3nc(C)c(C)nc3c2)CC1	x	n	43	n	+	+
COc1cc2c(cc1OC)CN(CC(O)c1ccccc1)CC2 (stereo unspecified)	n	n	57	n	41	33
